Experimental data: PubChem BioAssay (NCATS)
Results filed as inconclusive are left out. Entries that show only a call come without a potency. Unmarked numbers belong to inactive results. Calls of active or inactive are those of the source. Calls follow the shape of the dose curve; as a rule, active = well fitted curve in the direction sought with a large enough effect; inconclusive = small, poorly fitted or top-dose-only effect, or another doubt; inactive = no such curve, though single readings can be large; an effect the other way counts as inactive or inconclusive.

How the values were obtained:
[1] = qHTS to identify inhibitors of the type 1 interferon - major histocompatibility complex class I in skeletal muscle: primary screen against the NCATS Mechanism Interrogation Plate v5.0 (MIPE) Libary (AID 1347411); settings: iHSKM cells + IFN-b, HiBiT-tagged MHC-I luminescence, 24 h; series mostly up to 45.8 µM; also: nearly all actives have a fitted effect of over 65% in size; also: potency is read from the fitted curve at half-maximal effect
Method in brief: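 Luminescence from HiBiT-tagged endogenous HLA-B*08:01 served as the MHC class I read-out. CRISPR-engineered C25cl48 human myoblasts received 4.0 ng/ml IFN-beta plus compound for 24 hrs, with an 11-point, 1:3 series topping at 46 uM final.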

[2] = target: Calcium and integrin-binding protein 1 (Homo sapiens) (UniProt Q99828); assay: Primary qHTS for Identification of Calcium Integrin Binding Protein 1 (CIB1) Competitor (AID 1508620); settings: CIB1-GST / FITC-alphaIIb peptide fluorescence polarization; series mostly up to 114 µM;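 also: GST tagged CIB1 binding a fluorescein labelled alphaIIb integrin peptide tracer; top concentration of the series differs between compounds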
Chain of Calcium and integrin-binding protein 1 (Homo sapiens) (Q99828 whole entry, looked up): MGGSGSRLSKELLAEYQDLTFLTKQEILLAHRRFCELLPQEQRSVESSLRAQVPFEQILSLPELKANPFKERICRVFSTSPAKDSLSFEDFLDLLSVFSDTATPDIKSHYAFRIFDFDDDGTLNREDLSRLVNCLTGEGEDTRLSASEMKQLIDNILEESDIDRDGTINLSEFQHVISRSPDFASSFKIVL
Method in brief: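 Fluorescence polarization competition: GST-tagged CIB1 (1 uM final) preincubated with compound 15 min at room temperature, then FITC-labelled alphaIIb peptide (100 nM final) added. After 15 min at room temperature, polarization read at Ex 480/Em 540.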

Compound | Potency [1] | Potency [2] | activity change, negative = inhibition [1]
COC(C)(C)CCn1nc(Nc2c(C)cccc2C)c2cnc(Nc3ccc(OCCN4CCCC4)c(F)c3)nc21 | 11.7 µM (active) | inactive | 
Nc1nccc(-c2c(-c3ccc(F)cc3)ncn2C2CCCCC2)n1 | inactive | inactive | 
O=C1NC(=O)C(c2cnc3ccccn23)=C1c1cn2c3c(cc(F)cc13)CN(C(=O)N1CCCCC1)CC2 | 18.6 µM (active) | inactive | 
CCNC(=O)C#Cc1ccc2c(C(=Nc3ccc(CN(C)C)cc3)c3ccccc3)c(O)[nH]c2c1 | 4.04 µM (active) | inactive | 
NCCOc1cc(C(=O)Nc2cc(OCCN)c3ccccc3n2)nc(C(=O)Nc2cc(OCCN)c3ccccc3n2)c1 | inactive | inactive | 
CC(C)NC(=O)COc1cccc(-c2nc(Nc3ccc4[nH]ncc4c3)c3ccccc3n2)c1 | inactive | inactive | 
O=C([C@@H](Cc1cccc(C(F)(F)F)c1)NS(=O)(=O)c1cc(F)c2c(c1)CCNC2)N1CCCC1 | inactive | inactive | 
COc1cc2c(cc1OCCCN1CCCC1)N=C(N)C21CCC1 | inactive | inactive | 
Fc1ccc(-c2nc(-c3ccccc3F)[nH]c2-c2ccncc2)cc1 | inactive | inactive | 
O=C(Nc1ccc2[nH]nc(-c3ccncc3)c2c1)[C@@H]1CCN(CC(=O)N2CCN(c3ccc(-c4ncccn4)cc3)CC2)C1 | inactive | inactive | 
COc1c(C)cc(NC(=O)c2nn(Cc3ccc(F)cc3)c3c2CN(C(=O)c2ccc[nH]2)C[C@]3(C)C(N)=O)cc1C |  | inactive | -14.7% [at 8.44 µM]
CN(C)N(C)C(=O)[C@@]1(Cc2ccccc2)CCCN(C(=O)[C@@H](Cc2c[nH]c3ccccc23)NC(=O)C(C)(C)N)C1 | inactive | inactive | 
C=CCNC1=C2C[C@@H](C)C[C@H](OC)[C@H](O)[C@@H](C)/C=C(\C)[C@H](OC(N)=O)[C@@H](OC)/C=C\C=C(/C)C(=O)NC(=CC1=O)C2=O | 0.829 µM (active) |  | 
CS(=O)(=O)c1ccc(Oc2cc(F)cc(C#N)c2)c2c1[C@H](O)C(F)(F)C2 | inactive | inactive | 
C=CC(=O)Nc1cccc(Nc2nc(Nc3ccc(NC4CN(CCF)C4)cc3OC)ncc2C(F)(F)F)c1 | 16.5 µM (active) | inactive | 
COC(=O)N1CC2(CC2)C[C@H](C(=O)NO)[C@H]1C(=O)N1CCN(c2ccccc2)CC1 | inactive | inactive | 
CN1CCN(c2ccc(-c3cccc(CN4CCOCC4)c3)cc2NC(=O)c2c[nH]c(=O)cc2C(F)(F)F)CC1 | inactive | inactive | 
CCOC(=O)[C@@]1(CCCCCCOc2ccc(Cl)cc2)CO1 | inactive | inactive | 
Cc1cc2c(F)c(Oc3ncnn4cc(OCC(C)OC(=O)C(C)N)c(C)c34)ccc2[nH]1 (centres undefined) | inactive | inactive | 
Cn1ncnc1[C@H]1c2n[nH]c(=O)c3cc(F)cc(c23)N[C@@H]1c1ccc(F)cc1 | inactive | inactive | 
Cn1cc(-c2ccc(F)c(C(F)(F)F)c2)nc1C1CCN(c2ncnc3[nH]ncc23)CC1 | inactive | inactive | 
CCC[C@H](N[C@H]1CCc2cc(F)cc(F)c2C1)C(=O)Nc1cn(C(C)(C)CNCC(C)(C)C)cn1 | inactive | inactive | 
CS(=O)(=O)Nc1cc2occ(NC=O)c(=O)c2cc1Oc1ccccc1 | inactive |  | 
Cc1[nH]c(/C=C2\C(=O)Nc3ccc(S(=O)(=O)N(C)c4cccc(Cl)c4)cc32)c(C)c1C(=O)N1CCN(C)CC1 | 16.5 µM (active) | inactive | 

Compound | Potency [1] | Potency [2] | activity change, negative = inhibition [1]
Cn1cc(-c2cnn3c(N)c(Br)c(C4CCCNC4)nc23)cn1 (centres undefined) | inactive | inactive | 
CC(/C=C/C(=O)NO)=C\[C@@H](C)C(=O)c1ccc(N(C)C)cc1 | 2.08 µM (active) | inactive | 
O=C(NCC(=O)N1CCCC1)Nc1ccc2cnccc2c1 | inactive |  | 
Cc1ccc(C(=O)Nc2ccc(CN3CCN(C)CC3)c(C(F)(F)F)c2)cc1C#Cc1cnc2[nH]ncc2c1 | 0.117 µM (active) | inactive | 
O=C(N[C@H]1CCC[C@H](CO)C1)C1CCN(c2nc3cc(Cl)c(-c4ccc(Cl)cc4)cc3o2)CC1 | inactive | inactive | 
C=CC(=O)Nc1ccc2ncnc(Nc3cccc(Br)c3)c2c1 | 11.7 µM (active) | inactive | 
COc1ccc(-c2cnc3c(-c4cccc5ncccc45)cnn3c2)cc1 | inactive | inactive | 
N#Cc1ccnc(Nc2cc(C3CCN(C4COC4)CC3)cc(N3CCC(F)(F)C3)n2)c1 | 2.34 µM (active) | inactive | 
CC(C)NC(=O)N1CC[C@H](N=C2Nc3cc(F)ccc3N(CC(F)F)c3ccc(Cl)cc32)C1 |  | inactive | -19.9% [at 8.44 µM]
CN1CCN(C2CCN(C(=O)Nc3cc(Oc4ccc(NC(=O)C5(C(=O)Nc6ccc(F)cc6)CC5)c(F)c4)ccn3)CC2)CC1 | 20.8 µM (active) |  | 
COC1CCN(C(=O)c2cc(Cc3n[nH]c(=O)c4ccccc34)ccc2F)CC1 | inactive | inactive | 
Cc1cccc(CC(=O)N2CCc3c2ccc(-c2cn(C)c4ncnc(N)c24)c3F)n1 | inactive |  | 
Cn1cc(-c2ccc3c(c2)CCN3C(=O)Cc2cccc(C(F)(F)F)c2)c2c(N)ncnc21 | inactive | inactive | 
Cc1[nH]c(/C=C2\C(=O)Nc3ccc(F)cc32)c(C)c1C(=O)NCCN1CCCC1 | 10.2 µM (active) | inactive | 
COc1cccc(OCCCN)c1-c1cc(Nc2cnc(C#N)cn2)n[nH]1 | 6.58 µM (active) | inactive | 
O=C(O)C1=CO[C@@H](O[C@@H]2O[C@H](CO)[C@@H](O)[C@H](O)[C@H]2O)[C@@H]2C(CO)=CC[C@H]12 | inactive | inactive | 
Cc1cc(-c2cc(OC(=O)c3ccccc3)ccc2Cl)cc2nnc(Nc3ccc(OCCN4CCCC4)cc3)nc12 | inactive | inactive | 
COC(=O)Nc1cc(Nc2cc(NC3CC3)c3ncc(C#N)n3n2)c(Cl)c(N2CCN(C)CC2)c1 | 4.66 µM (active) | inactive | 
C[C@@H]1CN(CC(=O)N2CC(C)(C)c3ncc(Cc4ccc(F)cc4)cc32)[C@@H](CN2CCOC[C@H]2C)CN1 | inactive | inactive | 
C[C@@H](c1ccc2nccn2c1)n1nnc2ncc(-c3cnn(C)c3)nc21 | inactive | inactive | 
COc1ccc(-c2c(C)nn3c(NCCN4CCOCC4)cc(C)nc23)cc1OC | inactive | inactive | 
O=C(Nc1ccnc(NC(=O)C2CC2)c1)c1c(Cl)cccc1Cl | inactive | inactive | 
CCN(c1cc(-c2ccc(CN3CCOCC3)cc2)cc(C(=O)NCc2c(C)cc(C)[nH]c2=O)c1C)C1CCOCC1 | inactive | inactive | 
O=C(NCCCNc1nc(Nc2cccc(CN3CCOCC3)c2)ncc1C1CC1)C1CCC1 | inactive | inactive | 

Compound | Potency [1] | Potency [2] | activity change, negative = inhibition [1]
Cc1c(F)ccc(C(=O)Nc2cc([N+](=O)[O-])ccc2N2CCN(C)CC2)c1Cl | inactive | inactive | 
COc1ccccc1C(=O)Nc1cc2c(cc1N1CCCC1)n(C)c(=O)n2C | inactive | inactive | 
O=C(c1c(F)ccc(NS(=O)(=O)N2CC[C@@H](F)C2)c1F)c1c[nH]c2ncc(-c3cnc(C4CC4)nc3)cc12 | inactive | inactive | 
NC(=O)c1ccccc1Nc1ccnc(Nc2cccc(O)c2)n1 | 4.66 µM (active) | inactive | 
COc1cc(OC)c2c(=O)[nH]c(-c3cc(C)c(OCCO)c(C)c3)nc2c1 | inactive | inactive | 
O=c1[nH]c([C@@H]2CCCN2)nc2c1oc1ccc(Cl)cc12 | inactive | inactive | 
COc1cccc(-c2cc(F)ccc2C2Cc3nc(N)nc(C)c3C(=O)N2)n1 (centres undefined) | 0.0587 µM (active) | inactive | 
O=C(Nc1cccnc1)c1cc(-c2ccnc(F)c2)ccc1OCc1ccccc1 | inactive | inactive | 
FC(F)(F)c1ccc(/C=C/c2nc(COc3ccc(CCCCn4ccnn4)cc3)co2)cc1 | inactive | inactive | 
COc1ccc(-n2c(SCCCN3C(=O)c4cccc5cccc(c45)C3=O)nnc2-c2ccncc2)cc1 | inactive | inactive | 
O=C1Nc2nc(-c3c(O)cccc3OCC3CC3)cc([C@@H]3CCCNC3)c2CO1 | 3.7 µM (active) | inactive | 
CCCC(CCC)C(=O)Nc1ccn([C@@H]2O[C@H](CO)[C@@H](O)C2(F)F)c(=O)n1 | inactive | inactive | 
CN1C(=O)c2sccc2N(C)c2nc(Nc3ccc(S(N)(=O)=O)cc3)ncc21 | 26.2 µM (active) | inactive | 
FC(F)(F)c1ccc(CNc2ccc(Cc3c[nH]c4ncc(Cl)cc34)cn2)cn1 | inactive | inactive | 
Cc1nc(NC(=O)N2CCCC2C(N)=O)sc1-c1ccnc(C(C)(C)C(F)(F)F)c1 (centres undefined) | 4.66 µM (active) | inactive | 
Cc1nnc(C[C@@H]2C=C(c3ccc(Cl)cc3)c3ccccc3-n3c(C)nnc32)o1 | inactive | inactive | 
O=C(Cc1cccc(OC(F)(F)F)c1)Nc1ccc(CCCCc2nnc(NC(=O)Cc3ccccn3)s2)nn1 | inactive | inactive | 
C[C@H](CN(C)C)Oc1nc(Nc2cc3cccc(Cl)c3cn2)cnc1C#N | inactive | inactive | 
CC[C@@H](C)Nc1cc(C(=O)NC2CC3CC[C@@H](C2)N3c2ccc(C(=O)C3CC3)cn2)c(C)cc1C(N)=O (some centres undefined) | 0.117 µM (active) | inactive | 
C[C@@H]1COCCN1c1cc(=O)n2c(n1)N(Cc1cncc(Cl)c1)[C@H](C(F)(F)F)CC2 | inactive | inactive | 
CN1CC[C@@H](c2c(O)cc(O)c3c(=O)cc(-c4ccc(C(F)(F)F)cc4Cl)oc23)[C@@H]1CO | 13.1 µM (active) | inactive | 
CCNC1(C(N)=O)CCN(c2ncnc3c2nc(-c2ccccc2Cl)n3-c2ccc(Cl)cc2)CC1 | inactive | inactive | 
Cc1c(NC(=O)c2cc3c(s2)CCCC3)cccc1-c1cn(C)c(=O)c(Nc2ccc(C3C(=O)N(C)CCN3C)cc2)n1 (centres undefined) | inactive | inactive | 
CC1(C)CN(C(=O)c2ccc(-c3cccc4nc(NC(=O)C5CC5)nn34)cc2)C1 | 4.15 µM (active) | inactive | 
